A selection: hits, their analogues and other compounds. The true share with any hit is near 2.4%.
D2 ag-1 – Beta-Arrestin HTS for Positive Allosteric Modulators of the Human D2 Dopamine Receptor: Agonists; DiscoveRx PathHunter D2 beta-arrestin, luminescence, 90 min; 100% = 57 uM dopamine signal; activation, % (no concentration beside the values); hit rate 0.084% among 360,000; AID 624465, 2012; in the data active = activation above about 40%; inconclusive = between about 15% and that limit
Target sequence (P14416 whole entry, looked up): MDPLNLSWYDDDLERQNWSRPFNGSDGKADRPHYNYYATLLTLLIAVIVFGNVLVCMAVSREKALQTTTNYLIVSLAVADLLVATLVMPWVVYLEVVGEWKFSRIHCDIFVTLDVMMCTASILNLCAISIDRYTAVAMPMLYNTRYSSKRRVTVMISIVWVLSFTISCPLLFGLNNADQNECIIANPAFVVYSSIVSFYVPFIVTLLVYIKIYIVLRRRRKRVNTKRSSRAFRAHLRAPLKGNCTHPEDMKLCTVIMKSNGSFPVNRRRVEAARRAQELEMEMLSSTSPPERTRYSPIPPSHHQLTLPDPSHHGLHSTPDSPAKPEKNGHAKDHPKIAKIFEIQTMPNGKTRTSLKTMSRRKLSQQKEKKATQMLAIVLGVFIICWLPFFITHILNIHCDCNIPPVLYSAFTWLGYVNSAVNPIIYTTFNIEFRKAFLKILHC
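DiscoveRx PathHunter D2 beta-arrestin cells (2,100/well) attached overnight, then compound-stimulated 90 min at 37 C in HBSS/10 mM HEPES/0.1% Tween-20 buffer; beta-galactosidase complementation read by luminescence after 1 h at ambient temperature. Dopamine 57 uM final (EC100) as control.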
D2 ag-2 – HTS Assay for Allosteric Agonists of the Human D2 Dopamine Receptor: Primary Screen for Agonists | D(2) dopamine receptor (Homo sapiens), P14416 | HEK293 T-REx D2 cells, calcium flux agonist mode | activation, % at 2 µM | hit rate 0.53% among 340,000 | AID 485358, 2010;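 active = activation over 3 SD above normal in the single-dose calcium agonist read, cut at about 30% in these data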
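Calcium-flux readout, 1 cycle/sec over 180 s following compound pin transfer, in inducible HEK293 Trex D2 cells (force-coupled); dopamine controls included. Positive calcium responses during this window marked compounds as potential agonists.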
D2 antagonist – HTS Assay for Allosteric Antagonists of the Human D2 Dopamine Receptor: Primary Screen for Antagonists | hit rate 2% among 340,000 | inhibition, % at 10 µM | HEK293 TREx D2 cells, calcium flux, dopamine EC80; in the data active = inhibition above about 30%; inactive = below that, where a call was filed
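Overnight-induced (tetracycline, 30 C) HEK293 T-REx cells carrying force-coupled D2 receive a no-wash calcium dye, then compound, then EC80 dopamine at 180 s; signals are read kinetically throughout.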
D2 PAM-1 – Beta-Arrestin HTS for Positive Allosteric Modulators of the Human D2 Dopamine Receptor: Potentiators; D(2) dopamine receptor (Homo sapiens), P14416; DiscoveRx D2 beta-arrestin cells, luminescence, 90 min; 100% = 57 uM dopamine signal; potentiation, % (test concentration not listed); hit rate 0.23% among 360,000; in the data active = potentiation above about 50%; inconclusive = mostly about 30% to 49%
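PathHunter beta-arrestin assay in DiscoveRx D2 cells. Compounds were added with an EC20 of dopamine (50 nM final) for 90 min at 37 deg C. Luminescence was read 1 h after detection reagent, with 57 uM dopamine as the EC100 control.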
D2 PAM-2 – HTS Assay for Positive Allosteric Modulators of the Human D2 Dopamine Receptor: Primary Screen for Potentiators; potentiation, % at 10 µM; HEK293 T-REx D2, calcium flux, EC20 dopamine potentiation; hit rate 0.34% among 340,000;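 active = potentiation over 3 SD above the plate norm, cut at about 30% in these data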
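Potentiation of an EC20 dopamine calcium response is measured in a force-coupled, tetracycline-inducible Hek293 Trex D2 line. Compound-only kinetic reads over 180 s flag agonists before dopamine addition.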
A number is an active result; - = inactive; ? = inconclusive; . = no result shown.

SMILES | D2 ag-1 | D2 ag-2 | D2 antagonist | D2 PAM-1 | D2 PAM-2
Fc1ccc(CN2CCCCCC2)c(F)c1 | - | - | - | - | -
Cc1cccc(NC(=S)NNC(=O)CCn2cc(C)cn2)c1 | - | - | - | - | 45
Cc1ccc(C(=O)N2CCCC(CCC(=O)N3CCN(c4ccccn4)CC3)C2)cc1 (stereo not drawn) | - | - | - | - | -
COc1ccc(CNC(=O)C2CCCN(C(=O)c3cnn(-c4ccc(F)cc4)c3-n3cccc3)C2)cc1 (stereo not drawn) | . | - | . | . | -
O=C(Cn1cnc(S(=O)(=O)N2CCCCC2)c1)NCc1ccco1 | - | - | - | - | -
O=C(COc1ccc(S(=O)(=O)N2CCCCC2)cc1)N1CCCC1 | - | - | 31 | - | -
Cc1ccc(CNC(=O)c2cc(-c3ccccc3C)nn2CC2CC(c3cccnc3)=NO2)cc1 (stereo not drawn) | - | . | . | - | .
COC(=O)C1=CO[C@@H](C)[C@H]2CN3CCc4c([nH]c5ccccc45)[C@@H]3C[C@H]12 | - | - | 71 | - | -
COc1ccc(/C=N/NC(=O)c2ccc(O)cc2O)cc1CSc1ccccn1 | - | 39 | - | - | -
COc1ccc(OCC(=O)N2CCN(C(=O)c3cccc(F)c3)CC2)cc1 | - | - | - | - | -
Cc1noc(C)c1CSc1nc2ccccc2s1 | - | - | - | - | .
CC1CCN(CCCn2c(=S)[nH]c3ccccc3c2=O)CC1 | - | - | - | - | -
Cc1ccc2[nH]c(C)c(/C=N/Nc3nc4ccccc4s3)c2c1 | - | - | - | 58 | -
COc1ccccc1CCNS(=O)(=O)c1c(C)n(C)c(=O)n(C)c1=O | - | - | - | - | 32
Cc1ccc(-n2c(=O)c3cccnc3n2CC(=O)Nc2ccc(Br)cc2)cc1C | . | - | . | . | -
O=C(CC1S/C(=N/N=C/c2cccs2)NC1=O)Nc1ccc(Cl)cc1 (stereo not drawn) | - | - | 44 | - | -
COc1ccc(N=Nc2nc3ccc(Br)cc3n2C)cc1 | - | - | - | - | 33.2
CC(=O)c1ccccc1OCCCCN1CCCCC1 | - | - | 58.5 | - | -
O=C(Nc1nnc([C@@H]2C[C@H](O)[C@@H](CO)O2)s1)c1cccc(OC(F)(F)F)c1 | - | . | . | - | .
Cc1nc2c(OCCN3C(=O)c4ccccc4C3=O)cccn2c1N(C)C(=O)CCC1CCCC1 | - | . | . | - | .
CC(=O)N1CCCc2cc(S(=O)(=O)N3CCC(C(=O)N(Cc4ccccc4)C(C)C)CC3)ccc21 | . | - | . | . | .
COc1ccc(N2CCN(C(=O)Cn3cnc4sc(C)c(S(=O)(=O)N5CCCCC5)c4c3=O)CC2)cc1 | . | - | . | . | -
Cc1ccc(C2C(C#N)=C(N)Oc3cc(N)ccc32)cc1 (stereo not drawn) | - | - | - | - | -
COc1cc2ncc3c(-c4ccc(C)cc4)nn(-c4ccc(F)cc4F)c3c2cc1OC | . | - | . | . | -
CCCCCN1C(C(=O)c2ccccc2)=C(NC(=O)c2ccc(C)cc2)c2ccccc2S1(=O)=O | . | - | . | . | -
SMILES | D2 ag-1 | D2 ag-2 | D2 antagonist | D2 PAM-1 | D2 PAM-2
O=C(CN1CCN(c2ccc(O)cc2)CC1)N1CCc2ccccc21 | - | - | 40 | - | -
COc1ccc(Cl)cc1C(=O)NNC(=O)COC(=O)CCN=C1NS(=O)(=O)c2ccccc21 | - | - | 30 | - | -
Cc1cc(C)c(S(=O)(=O)Nn2cnnc2)c(C)c1 | - | - | 32 | - | -
O=C(C(=O)c1cccnc1)c1cccnc1 | - | . | . | - | -
CC(=O)NCCC(=O)Nc1ncc(S(=O)(=O)c2ccc([N+](=O)[O-])cc2)s1 | - | - | - | 52.0 | -
COC(=O)c1ccc(CO/N=C(\NC(C)=O)c2nonc2NC(C)=O)cc1 | - | - | - | - | -
CCOC(=O)C1CCCN(S(=O)(=O)CCNC(=O)c2cccc(OC)c2)C1 (stereo not drawn) | - | - | - | - | -
O=C1C(=O)c2cccnc2-c2ncccc21 | 56 | . | . | ? | .
C=CCc1cccc(/C=N/NC(=O)C(C)Nc2cccc(C)c2)c1O (stereo not drawn) | - | - | 31 | - | -
CC1(C)C(C=C(Cl)Cl)C1C(=O)N/N=C/c1ccccc1F (stereo not drawn) | - | - | 60 | - | -
CC1(C(=O)NS(=O)(=O)C2CC2)CCCN(C(=O)c2cccc(Cl)c2)C1 (stereo not drawn) | - | . | . | - | .
COc1ccc(CNC(=O)COC(=O)c2n[nH]c3ccccc23)cc1OC | - | - | 30 | - | -
CCOC(=O)N1CCN(C(=O)COC(=O)COc2c(C)cc(C)cc2C)CC1 | - | . | . | - | .
CC1=CS(=O)(=O)CC1Sc1nc2ccccc2[nH]1 (stereo not drawn) | - | - | 38 | - | -
Cc1ccc(C2Nc3ccccc3-n3c(-c4ccccc4)c4c(=O)n(C)c(=O)n(C)c4c32)cc1 (stereo not drawn) | . | - | . | . | -
Cc1ccc(CNC(=O)Nc2ccc3c(c2)N(C)C(=O)CS3)cc1 | - | - | - | - | -
O=C1C(Cl)=C(NCCN2CCOCC2)C(=O)c2ccccc21 | - | - | 36 | - | -
Cc1cc(C)n(C(=O)c2ccc(NC(=O)CC(C)C)cc2)n1 | - | - | 32.9 | - | -
COc1ccccc1C(=O)COC(=O)CCN=C1NS(=O)(=O)c2ccccc21 | - | - | - | - | -
CCOC(=O)c1ccc(NC(=O)CC(=O)Nc2ccc3nc4n(c(=O)c3c2)CCCCC4)cc1 | . | - | . | . | -
COc1ccc(NS(=O)(=O)c2cccc(C(=O)NCC(c3ccco3)N(C)C)c2)cc1 (stereo not drawn) | - | - | 37 | - | -
O=C(NNS(=O)(=O)c1ccccc1[N+](=O)[O-])c1cccc(Br)c1 | - | . | . | - | .
Cc1nonc1OCCN1CCN(c2ccccc2[N+](=O)[O-])CC1 | - | - | 53 | - | -
O=C1C=C(c2ccccc2)OC2(CCCC2)O1 | - | - | - | - | 38
Cc1cc(C)n2nc(C(=O)NCCc3ccccc3)nc2n1 | - | - | - | - | -
COc1ccc(-c2nnc(NC(=O)C(C)C)s2)c(OC)c1 | - | - | - | - | 36
Clc1ccc(N=c2ssnc2Cl)nc1 | - | - | - | 103 | -
O=S1(=O)CC(N2CCN(c3ncccn3)CC2)CN1Cc1ccc(F)cc1 (stereo not drawn) | - | . | . | - | .
Cc1ccc(S(=O)(=O)c2nnn3c2nc(NCCCN2CCCC2=O)c2ccccc23)cc1C | - | - | - | - | -
CCNC(=S)Nc1ccc2c(c1)c(=O)n(C)n2-c1ccc(C(C)(C)C)cc1 | - | . | . | - | .

From PubChem BioAssay
